IDH1 R132H inh: qHTS for Inhibitors of mutant isocitrate dehydrogenase 1 (IDH1): qHTS; 0.093% of 390,000 active; Potency, µM (series often up to 76.6 µM), for the others: top-dose activity change, negative = inhibition, hits mostly inhibitors; AID 602179, 2012; Isocitrate dehydrogenase [NADP] cytoplasmic (Homo sapiens), O75874; IDH1-R132H enzyme, NADPH consumption, diaphorase/resazurin fluorescence; note: potency is the fitted concentration of half-maximal effect; % is set by controls: 0 for no effect and ±100 for the full control effect; nearly all actives have a fitted effect of over 65% in size
Target sequence (O75874 whole entry R132H, stated change not applied): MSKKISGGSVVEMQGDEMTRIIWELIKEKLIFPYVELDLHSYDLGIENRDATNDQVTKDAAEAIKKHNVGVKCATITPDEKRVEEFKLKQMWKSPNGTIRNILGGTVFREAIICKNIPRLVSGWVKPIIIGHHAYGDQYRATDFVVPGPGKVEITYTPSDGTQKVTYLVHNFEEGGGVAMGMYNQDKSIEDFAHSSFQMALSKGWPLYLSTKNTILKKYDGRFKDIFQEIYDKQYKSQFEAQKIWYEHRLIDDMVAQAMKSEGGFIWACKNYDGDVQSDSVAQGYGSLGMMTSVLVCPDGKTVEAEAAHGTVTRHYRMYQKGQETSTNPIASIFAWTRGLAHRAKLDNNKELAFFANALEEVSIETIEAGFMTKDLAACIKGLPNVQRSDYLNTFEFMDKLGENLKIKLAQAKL
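IDH1-R132H (0.5 ug/mL dispensed) in pH 7.5 Tris buffer was preincubated 30 min with compound, then given a substrate mix of 0.016 mM NADPH and 2 mM alpha-KG for 80 min at room temperature; remaining NADPH was read by diaphorase/resazurin fluorescence.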
Anesthetic bind: qHTS Assay for Identification of Novel General Anesthetics; Potency, µM (highest dose often 77.5 µM), for inactives: top-dose activity change, negative = displacement, hits mostly inhibitors; apoferritin/1-aminoanthracene competitive binding, fluorescence; 0.074% of 350,000 active; Ferritin light chain (Equus caballus), P02791; note: potency is the fitted concentration of half-maximal effect; % is set by controls: 0 for no effect and ±100 for the full control effect; nearly all actives have a fitted effect of over 20% in size
Target sequence (P02791 2-175 limits assumed): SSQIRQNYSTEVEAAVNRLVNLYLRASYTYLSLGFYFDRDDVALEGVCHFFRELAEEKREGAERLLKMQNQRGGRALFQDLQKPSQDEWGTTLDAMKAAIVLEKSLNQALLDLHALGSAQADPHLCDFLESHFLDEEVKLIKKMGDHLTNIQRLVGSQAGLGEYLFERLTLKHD
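Apoferritin-based anesthetic binding model; compound displacement of fluorescent 1-AMA measured as endpoint fluorescence after 10 minutes at room temperature, scaled to free-ligand and complex controls.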
Giardia kill: Small Molecules that selectively kill Giardia lamblia: qHTS; 0.15% of 340,000 active; activity change, % at 7.66 µM, hits read low; Giardia lamblia trophozoite viability; in the data active = activity change below about -80%; inconclusive = between about -30% and that limit;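 note: parasites exposed to compound for two days anaerobically before the ATP read; % is set by controls: 0 for no effect and ±100 for the full control effect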
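Luminescent ATP signal served as the viability read-out, measured 15-30 min after adding ATP detection reagent to trophozoites that had been incubated with compounds for 48 hrs at 37 deg C anaerobically at 100 cells/well.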
A549 viability: Nrf2 qHTS screen for inhibitors: counterscreen for cytotoxicity; A549 ARE-Fluc cells, CellTiter-Fluor viability, 18-24 h; Potency, µM (titrated, usually from 46 µM), for inactives: at the highest dose activity change, negative = cytotoxicity, hits mostly inhibitors; 0.16% of 390,000 active; note: potency is the fitted concentration of half-maximal effect; % is set by controls: 0 for no effect and ±100 for the full control effect
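A549 ARE-Fluc cells in 5% FBS OPTI-MEM, 5000 cells/well, rested 2 h then exposed to compounds in concentration-response for 18-24 h at 37 °C. Viability by CellTiter-Fluor fluorescence (Ex 405/Em 525) after 30 min; luciferase luminescence (BugLite, 15 min, RT) read afterwards.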
Nrf2 inh: Nrf2 qHTS screen for inhibitors; 2.1% of 360,000 active; A549 ARE-Fluc reporter, luciferase luminescence, 18-24 h; Potency, µM (series often up to 46 µM), for the others: at the top dose activity change, negative = inhibition, actives largely listed as inhibitors; note: potency is the fitted concentration of half-maximal effect; % is set by controls: 0 for no effect and ±100 for the full control effect; nearly all actives have a fitted effect of over 60% in size
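Nrf2 activity is the BugLite luminescence, read 15 min after reagent at room temperature, following CellTiter-Fluor cytotoxicity readout (30 min, 37C). Compound titrations were applied for 18-24 h to 5000 A549 ARE_Fluc cells/well in 5% FBS OPTI-MEM.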
Nrf2 ARE act: qHTS of Nrf2 Activators | AREc32 ARE-luciferase reporter (MCF7-derived line), luminescence, 24 h | Potency, µM (highest dose often 46.1 µM), inactives show at the highest dose activation, hits mostly activators | 0.31% of 410,000 active | AID 624171, 2012; note: potency is the fitted concentration of half-maximal effect; % of control where 0% means no effect; nearly all actives have a fitted effect of over 65% in size
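Steps: seed AREc32_Fluc cells (1000/well, 5% FBS OPTI-MEM); incubate overnight at 37 deg C; add 23 nL compound; incubate 24 hr; add Steady-Glo; hold 30 min RT; read luminescence.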
An asterisk follows results filed as active; ? = inconclusive; . = no result shown; [ ] = dose if it differs, or a comment. Most compounds without a hit are left out; they make up all but 2.3% or so of the library. Unless noted, calls come from the whole dose curve; as a rule, active = well fitted curve in the direction sought with a large enough effect; inconclusive = small, poorly fitted or top-dose-only effect, or another doubt; inactive = no such curve, though single readings can be large; an effect the other way counts as inactive or inconclusive.

SMILES	IDH1 R132H inh	Anesthetic bind	Giardia kill	A549 viability	Nrf2 inh	Nrf2 ARE act
O=C(Cn1nc(-c2ccc(Cl)cc2)ccc1=O)NCCc1ccccc1	4%	7.9µM*	.	-1%	.	0%
COc1ccc2c(c1)CO[C@]21O[C@H](CCO)C[C@H](O)[C@H]1O	.	.	.	.	.	0%
O=C(Nc1ccc(Cl)cc1)C(NS(=O)(=O)c1cccs1)c1ccccc1 (configuration not stated)	-26%	-1%	.	-6%	-14%	0%
O=C(CNC(=O)c1ccc2ccccc2c1)OC(C(=O)Nc1cc(C(F)(F)F)ccc1Cl)c1ccccc1 (configuration not stated)	.	.	.	10%	3%	.
Cc1ccc(-c2noc(CSc3nnc(C)n3-c3ccc(C)c(C)c3)n2)cc1	-12%	-11%	.	-12%	16µM*	5%
O=C1NNC(c2ccccc2)=N/C1=C\c1ccccc1	-1%	-6%	10	-5%	1%	1%
COCCNC(=O)C1(C)CCCN(C(=O)c2ccccc2OC)C1 (configuration not stated)	.	.	.	.	.	0%
COC(=O)[C@]12CCCCC=C1N(Cc1cccc3ccccc13)C(=O)[C@H](CC(=O)NCc1ccc(C)o1)C2	.	.	.	.	.	5%
COc1ccccc1C(=O)N1CCN(C(=O)[C@H]2O[C@@H](n3ccc(N)nc3=O)[C@H](O)[C@@H]2O)CC1	.	.	.	.	.	0%
COc1ccccc1NS(=O)(=O)c1cc(C(=O)NC2CCN(Cc3ccccc3)CC2)ccc1C	2%	.	9	?	5.8µM*	0%
COc1ccccc1CNS(=O)(=O)c1cc(CN2C(=O)c3cccnc3C2=O)ccc1OC	3%	-14%	33	-3%	2%	0%
CCOC(=O)C(Cc1c[nH]c2ccccc12)NC(=O)COc1ccc(Cl)c(C)c1 (configuration not stated)	-6%	4%	.	0%	-5%	5%
c1ccc(Cc2nnc(N3CCOCC3)c3ccccc23)cc1	2%	-9%	11	15%	1%	0%
Cc1ccc(SC2=NS(=O)(=O)c3ccccc32)c(C)c1	.	.	-23	2%	0%	.
O=C(c1cc(-c2ccccc2O)on1)N1CCCCC1	.	-14%	.	-4%	11%	8%
CCCCCCCCCn1c2c(c(=N)c3c1CCC3)CCC2	1%	-19%	45	1%	?	-4%
O=C(c1ccc(Cl)cc1)N1CCN(c2ccc([N+](=O)[O-])c(NCc3cccnc3)c2)CC1	19%	.	11	?	26µM*	4%
Cc1cccc(NC(=O)c2ccc(NCC3CCCO3)c([N+](=O)[O-])c2)c1 (configuration not stated)	7%	3%	2	-12%	1%	0%
O=c1[nH]c(CN2CCN(S(=O)(=O)/C=C/c3ccccc3)CC2)nc2ccccc12	-1%	-15%	14	-4%	?	-1%
c1ccc(-c2nc(-c3ccco3)cs2)nc1	5%	-11%	2	1%	?	13µM*
COc1cccc(C(=O)Nc2cccc(OCc3cc(=O)n4cccc(C)c4n3)c2)c1	1%	5%	.	4%	.	1%
COc1ccccc1-c1noc(CCCC(=O)NC2CCCC2)n1	0%	-10%	-1	3%	13%	0%
COc1ccc(N=c2nc(-c3ccc(C)cc3)n(-c3ccccc3)s2)cc1	.	.	6	?	?	.
Cc1[nH]n2c(=O)cc(C(C)(C)C)nc2c1-c1ccccc1	-2%	-2%	0	-24%	7.3µM*	-1%
Cc1c(Br)cc(F)c([S+](=O)([O-])N2CCN([S+](=O)([O-])c3ccc4c(c3)OCCO4)CC2)c1F	.	.	.	1%	8%	.
SMILES	IDH1 R132H inh	Anesthetic bind	Giardia kill	A549 viability	Nrf2 inh	Nrf2 ARE act
COc1ccc([N+](=O)[O-])cc1NC(=O)C(C)Sc1ccc(C)cc1 (configuration not stated)	6%	-15%	5	-2%	18µM*	0%
COc1ccc2[nH]c(=O)c(CN(Cc3cccs3)S(=O)(=O)c3c(C)ccc4nsnc34)cc2c1	9%	-22%	1	.	9.2µM*	2%
CC(=O)CCSc1nnc(-c2cccc(S(=O)(=O)N3CCOCC3)c2)o1	3%	.	-4	-1%	9%	0%
Cc1ccc[n+](CC2OCc3ccccc3CO2)c1	-2%	-4%	-1	0%	7.3µM*	-1%
CCOc1cc(CNCCSc2nnnn2C)cc(Br)c1OCc1ccccc1F	4%	-8%	7	?	23µM*	5%
NCCOc1ccc(C23CC4CC(CC(C4)C2)C3)cc1	-1%	11µM*	-24	12%	25%	-3%
Cn1nc(C(F)(F)F)c2cc(C(=O)Nc3ccc(C(F)(F)F)cc3)sc21	-3%	-5%	-23	?	23µM*	0%
Cc1sc2ncn(CC(=O)NCCCC(=O)Nc3ccc(C(C)C)cc3)c(=O)c2c1C	8%	-3%	1	?	29µM*	-1%
CN1/C(=C\C=C2/SC(=S)NC2=O)C(C)(C)c2ccccc21	-5%	?	-2	15µM*	?	5%
CC(C)Cn1c(/C=C/c2ccco2)nc2ccccc21	-6%	-19%	29	2%	12%	13µM*
COc1cc(OC)c(NC(=O)c2cc3ccccc3cc2O)cc1Cl	19%	.	-2	-27%	26µM*	23%
CC(=O)N1CCSc2ccc(S(=O)(=O)NCCc3ccc(Cl)cc3)cc21	0%	5%	10	-18%	15µM*	0%
COc1ccc(C(=O)NCCn2cc(SCC(=O)Nc3nnc(C)s3)c3ccccc32)cc1	-3%	.	-4	-12%[1.84 µM]	10µM*	2%
CS(=O)(=O)N1CCc2cc(-c3csc(NC(=O)Cc4ccccc4)n3)ccc21	0%	-1%	9	-19%	21µM*	3%

Source: PubChem BioAssay
